Among the data in PMC7819943, “Rice protein-binding microarrays: a tool to detect cis-acting elements near promoter regions in rice” are binding signal values, retold here.

In all, about 68,000 sequences were measured (“fluorescence intensity (a.u.)”: median about 9,100, highest 2% from about 16,000 on). The entries come from a sample that favours the highest values as a whole.

OsWRKY34, sequence (Q0JBA9 entry or part of it): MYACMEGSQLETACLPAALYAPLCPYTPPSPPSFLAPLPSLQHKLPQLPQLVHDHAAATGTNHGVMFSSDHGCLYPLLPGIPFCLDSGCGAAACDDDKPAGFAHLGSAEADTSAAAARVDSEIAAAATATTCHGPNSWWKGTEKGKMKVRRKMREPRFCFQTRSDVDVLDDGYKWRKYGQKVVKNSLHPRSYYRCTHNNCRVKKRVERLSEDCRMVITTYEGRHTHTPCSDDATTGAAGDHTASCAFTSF

The assay deals with OsWRKY34 (Oryza sativa, UniProt Q0JBA9 1-250). As to the kind of experiment: protein-binding microarray (RPBM); PBS, 2% BSA, 51.3 ng/ul salmon testes DNA, 50 uM zinc acetate, 200 nM TF, 25 C, 1 h; high values mean tight binding. The following applies: protein: recombinant; tags: N-terminal polyhistidine and DsRed monomer fusion (pET32a); label: CyDye5-dUTP incorporated in the synthesized complementary strand; 3' TTTTT single-stranded linker to array surface; dsDNA, one strand shown. The essentials:
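For the binding signal, per-feature fluorescence intensity was read in arbitrary units on an Axon 4000B scanner. Before scanning, a 2% BSA-blocked custom Agilent array made double-stranded with Cy5-dUTP was washed after 1 h at 25 °C with 200 nM protein and 50 µM zinc acetate. The proteins were Ni–NTA-purified transcription factors with N-terminal polyhistidine and DsRed fusions, expressed in E. coli BL21-CodonPlus.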
As for “GTTCCAGCTTCATGCATGCACACACACAGTAGCTCGTGCTCGGAGTCACCTAGTGCAG”, the binding signal is 29300 fluorescence intensity (a.u.).
As for “TCCTCTTCTTTTCTCTCCCTCCGCCACTCGACGCCCAACCCGGAGTCACCTAGTGCAG”, the binding signal is 9310 fluorescence intensity (a.u.).
With “GACCGCCGCCGCTTGAGCTGACCTGACCCCGAGCCGAGCCCGGAGTCACCTAGTGCAG”, the binding signal is 8250 fluorescence intensity (a.u.).
For the sequence “ATATAGCCTACTACTAGCTCCAAATCATCTATAGTCAATGCGGAGTCACCTAGTGCAG”, the binding signal is 8120 fluorescence intensity (a.u.).
Consider “CCTCCTTTTGACTCAGCAAGTCAATTGTGGTCAACCTGCCCGGAGTCACCTAGTGCAG”, for which the binding signal was 8970 fluorescence intensity (a.u.).
As to “GCTTTTCTTCCTCGACAAGGCCGCCTGCACCACCGTCTCCCGGAGTCACCTAGTGCAG”, the binding signal is 10500 fluorescence intensity (a.u.).
For “CTGGTCAGTTGGTCTTGTGTTTTGGGCTTTTTCGGCCCGTCGGAGTCACCTAGTGCAG” the value was 12200 fluorescence intensity (a.u.).
For “GTGCTCTCTGCTGGCTGCGACGCCATATATGCCTTTCTTCCGGAGTCACCTAGTGCAG” the value was 8720 fluorescence intensity (a.u.); for “ATATATATATATATATATATACATACATATACACACACACCGGAGTCACCTAGTGCAG”, 8050 fluorescence intensity (a.u.).
Turning to “GCCTCGTCCACTCCACCACGCCGCCGAAAGCCGCAACTCTCGGAGTCACCTAGTGCAG”, the binding signal is 9580 fluorescence intensity (a.u.).
Regarding “TCTTGGTTACATGGTGGTTGGTGTTTCATTCTCTTGTTTTCGGAGTCACCTAGTGCAG”, the binding signal is 10000 fluorescence intensity (a.u.).
For “ACATTGTTCTCTCTTTTACGGCCTTTTTTTTTTCTGAATTCGGAGTCACCTAGTGCAG”, the binding signal was 17900 fluorescence intensity (a.u.).
On to “AAGAATTTTGCTTTGGTTCAACCTTTTTTCTCTTCTTTCTCGGAGTCACCTAGTGCAG”, for which the binding signal was 11300 fluorescence intensity (a.u.).
As to “GAGGTGTGTGTTCGTAGAGATGAGTGCGTGCGCGTTGTGACGGAGTCACCTAGTGCAG”, the binding signal is 9140 fluorescence intensity (a.u.).
For “CCGCCGTTGACTTTTTGTCTAACGTTTGACCATTCGTCTTCGGAGTCACCTAGTGCAG” the value was 36200 fluorescence intensity (a.u.); for “GCCGTTGACTTTTTCTCACATATTTGACCATTCGTCTTATCGGAGTCACCTAGTGCAG”, 45300 fluorescence intensity (a.u.).
For “AGTCAATATCTTGCTTTGATACCTTTTTTTTTGCATTTTTCGGAGTCACCTAGTGCAG”, the binding signal was 8050 fluorescence intensity (a.u.).
In the case of “GGCTGGTTTGGTTGGTTGAGAATACCTTTTCTTTTTCCTTCGGAGTCACCTAGTGCAG”, the binding signal was 29100 fluorescence intensity (a.u.).
As for “TTCTCCACCGCCGCCACCACCACCTCGCCTGGCCGGCCTCCGGAGTCACCTAGTGCAG”, the binding signal was 18000 fluorescence intensity (a.u.).
As for “TATATATTGTTTTTTTTTACGTTGTTGGTTCCGGATGTGACGGAGTCACCTAGTGCAG”, the binding signal is 9930 fluorescence intensity (a.u.).
Turning to “TTCGGGTTTTTTTTTTGTTTATTTTGTCTTTCGCTTTTCACGGAGTCACCTAGTGCAG”, the binding signal is 14900 fluorescence intensity (a.u.).
Consider “ACTTTGTCACTTGACTTATTCTCTGGCCGTGCGTATAAATCGGAGTCACCTAGTGCAG”, for which the binding signal is 8150 fluorescence intensity (a.u.).
As for “GAGTTTTTACTTTGTAATGTTTGACCACTCGTCTTATTCACGGAGTCACCTAGTGCAG”, the binding signal was 8880 fluorescence intensity (a.u.).
As for “GGTTTTCATGGTGCTGTGGATGTTCACTAGCTTTGGAGGGCGGAGTCACCTAGTGCAG”, the binding signal was 10900 fluorescence intensity (a.u.).
Turning to “TAAGACGAATGGTCAAACATGTAAGAAAAAGTCAACGGTACGGAGTCACCTAGTGCAG”, the binding signal was 12900 fluorescence intensity (a.u.).
Regarding “GTCTCATTCTTCTTATTTCCATTTTTTTTTTCTCTCAAAACGGAGTCACCTAGTGCAG”, the binding signal is 11100 fluorescence intensity (a.u.).
As to “CTTTTTTTTAATGTATTGATGCTTCTTTTCTAGTTTGTACCGGAGTCACCTAGTGCAG”, the binding signal was 9060 fluorescence intensity (a.u.).
Take “GAGAGAGGGGTTGGGTTTGGTTGGTGTTTGTGTGGAGATGCGGAGTCACCTAGTGCAG”: the binding signal was 12800 fluorescence intensity (a.u.).
Turning to “CATCTTCGCAGCAACTCAGTCATCAGCCCATAGCCATTTACGGAGTCACCTAGTGCAG”, the binding signal is 8950 fluorescence intensity (a.u.).
For the sequence “CCGCTGTTATTCCCTTTGTTGTTTTTTCTCAAGTAAATTTCGGAGTCACCTAGTGCAG”, the binding signal is 13200 fluorescence intensity (a.u.).
As to “GGTTGGGTGTTTTTGCTTCTCTTGTAGTCTTTGTGTAGAACGGAGTCACCTAGTGCAG”, the binding signal was 21500 fluorescence intensity (a.u.).
Regarding “AGGAGTGTCTGGTTGGTTTCCGGGGTGTGTTGGGTGACTCCGGAGTCACCTAGTGCAG”, the binding signal is 29500 fluorescence intensity (a.u.).
For the sequence “ACAGCCGCGTCGCCGCTTGTCCGCCTGCGCTCGTTCTCGCCGGAGTCACCTAGTGCAG”, the binding signal was 9640 fluorescence intensity (a.u.).
Turning to “AAGGTGGGGTCATCATAAATATTTTTTAAGTGAAAATTTTCGGAGTCACCTAGTGCAG”, the binding signal was 9840 fluorescence intensity (a.u.).
For “TAGGCTGTATTCTTATCCACTCATGCAGTGCTCTGATAGGCGGAGTCACCTAGTGCAG” the value was 11000 fluorescence intensity (a.u.); for “CCCTCCTCTCCGCGCGCGCCACCTGTCCATCCGCGCGGAGCGGAGTCACCTAGTGCAG”, 8970 fluorescence intensity (a.u.); for “CTGAAGTGAGGGAGGGGAGGAGGTGGTGGTGGTGGGGAAGCGGAGTCACCTAGTGCAG”, 15600 fluorescence intensity (a.u.).
For “AGGTTATAAGACGTTTTGACTTTGGTTAAAGTCAAACTACCGGAGTCACCTAGTGCAG”, the binding signal is 9600 fluorescence intensity (a.u.).
The value for “ATGTTGTTTGTTATGATGCTGTTCTTTTGTTGTTGTTTACCGGAGTCACCTAGTGCAG” was 11700 fluorescence intensity (a.u.).
For “AGGGACAGGGTTGGTGAAGTGGCTTCCATGCGGCGGCCACCGGAGTCACCTAGTGCAG”, the binding signal is 8150 fluorescence intensity (a.u.).
Regarding “AATGGATATCAGGATATGAAGCTCAAAGTTATCGGTTATTCGGAGTCACCTAGTGCAG”, the binding signal is 8240 fluorescence intensity (a.u.).
With “TTCTAAATAATATTTGACGCCGTTGACTTTTTTAAATATACGGAGTCACCTAGTGCAG”, the binding signal was 14600 fluorescence intensity (a.u.).
“ACGAACCTAAGCACTTCCAAATCAAATCAATCAAAGCTCTCGGAGTCACCTAGTGCAG”: the binding signal was 56100 fluorescence intensity (a.u.).
“CTGCCTGTCCCTTTCCTGCATCCATCCATCCATCTTGATCCGGAGTCACCTAGTGCAG”: the binding signal is 10600 fluorescence intensity (a.u.).
